The text below walks through data of PubChem BioAssay (EPA / NIEHS).

Inconclusive results are not listed. Active and inactive are the calls of the source. The calls were made as follows: active = hit-call score of the fitted dose curve at least 0.9, where 1 is the maximum; inconclusive = response in the unintended direction; inactive = score below 0.9.

One test relates to NCBI gene 24521. The experiment in a line: NVS_IC_rKATPCh: NovaScreen (NVS) Ion Channel Assay for rat Potassium Channel, ATP-Sensitive (KATPCh) (AID 2283319). How it is done:
NVS_IC_rKATPCh is a biochemical, single-readout assay that uses extracted gene-proteins from Rat cortical membranes in a tissue-based cell-free assay. Measurements were taken 2 hours after chemical dosing in a 48-well plate.NVS_IC_rKATPCh is one of one assay component(s) measured or calculated from the NVS_IC_rKATPCh assay. It is designed to make measurements of radioligand binding, a form of binding reporter, as detected with scintillation counting signals by Filter-based radiodetection technology.Data from the assay component NVS_IC_rKATPCh was analyzed into 1 assay endpoint. This assay endpoint, NVS_IC_rKATPCh, was analyzed in the positive analysis fitting direction relative to DMSO as the negative control and baseline of activity. Using a type of binding reporter, loss-of-signal activity can be used to understand changes in the binding as they relate to the gene Kcnj1. Furthermore, this assay endpoint can be referred to as a primary readout, because the performed assay has only produced 1 assay endpoint. To generalize the intended target to other relatable targets, this assay endpoint is annotated to the ion channel intended target family, where the subfamily is potassium channel.
Binding assays used specific radioligands (tritiated, iodinated) with non-radioactive competitive displacement ligands in agonist or antagonist protocols (as indicated) and various reference compounds and inhibitors to titrate specific binding to receptors and transporters. Most enzyme assays (CYPs, kinases, phosphatases, proteases, HDACs) used recombinant protein and specific substrates (fluorescence mostly, some colorimetric and radioactive) and inhibitors, followed by a biochemical separation of substrate and product. All assays for the biochemical HTS were initially run in duplicate at a single concentration (10 uM for CYP450 assays and 25 uM for all others). Assay-chemical combinations meeting a pre-defined threshold (e.g., 30% inhibition and other criteria defined below) were then run in singleton concentration-response format with maximum concentration of 20 uM for CYPs and 50 uM for all others. Each assay was run with positive and negative controls, and concurrent controls on every plate. The follow-up (secondary) screen tested active chemical-pairs in concentration series, as well as a few additional assays not tested in the primary screen, some selected negative inactives, and several cases re-run in the concentration series for confirmatory purposes.
Regarding `Clc1ccc(C(c2ccc(Cl)cc2)C(Cl)Cl)cc1`, the compound was classed as inactive.

For `O=[N+]([O-])c1ccc(Oc2ccc(Cl)cc2Cl)cc1`, the call was inactive.

As for `Cc1ccc([N+](=O)[O-])cc1`, the AC50 is 4.96 µM (active).

The target in the next test is Sodium channel protein type 1 subunit alpha (Rattus norvegicus) (UniProt P04774). In words: NVS_IC_rNaCh_site2: NovaScreen (NVS) Ion Channel Assay for rat Sodium Channel, Site 2 (NaCh) (AID 2283322).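 Also: hit means loss of radioligand binding signal relative to DMSO so AC50 marks displacement.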 The essentials:
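Membranes: rat forebrain. Format: competitive radioligand displacement, filter separation, scintillation readout, 1 h exposure. Primary screen in duplicate at 25 uM; actives retested in concentration series.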
`CCCCCOC(=O)c1ccccc1C(=O)OCCCCC`: the compound was called inactive.

`CCCCCCCCCCCCCN1CC(C)OC(C)C1` (stereo not given): the compound was classed as inactive.

As for `COP(=S)(OC)SCN1C(=O)c2ccccc2C1=O`, the result was inactive.

For the next test, the target named is human Serotonin, 5-Hydroxytryptamine Receptor 3 (5HT3), HTR3A (gene 3359) (UniProt P46098). In words: NVS_LGIC_h5HT3: NovaScreen (NVS) Ligand-Gated Ion Channel Assay for human Serotonin, 5-Hydroxytryptamine Receptor 3 (5HT3) (AID 2283325). Summed up: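 Radioligand displacement binding to human 5-HT3 from HEK293 membranes, read by filter-based scintillation counting after 1 h. Screen at 25 uM in duplicate; chemicals passing threshold were retested in concentration-response up to 50 uM.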
Chain of human Serotonin, 5-Hydroxytryptamine Receptor 3 (5HT3), HTR3A (gene 3359) (P46098 whole entry, looked up): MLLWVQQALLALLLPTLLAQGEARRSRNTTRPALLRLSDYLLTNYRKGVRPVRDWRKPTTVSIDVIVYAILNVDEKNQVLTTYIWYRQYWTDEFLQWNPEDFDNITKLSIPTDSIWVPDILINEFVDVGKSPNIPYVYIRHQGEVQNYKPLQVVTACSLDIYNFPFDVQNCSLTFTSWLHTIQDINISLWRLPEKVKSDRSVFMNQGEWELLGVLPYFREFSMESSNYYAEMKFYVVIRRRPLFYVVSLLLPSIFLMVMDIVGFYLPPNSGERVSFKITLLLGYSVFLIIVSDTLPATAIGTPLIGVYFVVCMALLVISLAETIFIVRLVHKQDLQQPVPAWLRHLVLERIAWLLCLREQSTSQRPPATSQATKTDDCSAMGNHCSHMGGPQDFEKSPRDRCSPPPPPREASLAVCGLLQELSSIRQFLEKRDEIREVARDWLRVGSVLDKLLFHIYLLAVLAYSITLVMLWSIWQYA
In the case of `c1ccc(N=Nc2ccccc2)cc1`, the compound was called inactive.

On to `Brc1ccc(Oc2ccccc2)cc1`, for which the result was inactive.

Regarding `ClCCOCCCl`, the AC50 was 1.38 µM (active).

As for `Cc1cccc(N)c1N`, the compound was called inactive.

Take `Nc1ccc(N=Nc2ccccc2)cc1`: the AC50 was 11.4 µM (active).

As to `CC(C)N(Cc1ccccc1)C(=O)C(C)(C)C`, the compound was called inactive.

The target in the next test is rat Gamma-Aminobutyric Acid Type A Receptor, Non-Selective (GABAR-NonSelective), Gabra1 (gene 29705) (UniProt P62813). The experiment in a line: NVS_LGIC_rGABAR_NonSelective: NovaScreen (NVS) Ligand-Gated Ion Channel Assay for rat Gamma-Aminobutyric Acid Type A Receptor, Non-Selective (GABAR-NonSelective) (AID 2283326). Summed up: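 Radioligand displacement on rat whole-brain extract, 1 h, filter scintillation readout; signal loss fitted versus DMSO. Primary screen in duplicate at 25 uM; hits (e.g. ≥30% inhibition) retested in concentration-response up to 50 uM.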
Chain of rat Gamma-Aminobutyric Acid Type A Receptor, Non-Selective (GABAR-NonSelective), Gabra1 (gene 29705) (P62813 whole entry, looked up): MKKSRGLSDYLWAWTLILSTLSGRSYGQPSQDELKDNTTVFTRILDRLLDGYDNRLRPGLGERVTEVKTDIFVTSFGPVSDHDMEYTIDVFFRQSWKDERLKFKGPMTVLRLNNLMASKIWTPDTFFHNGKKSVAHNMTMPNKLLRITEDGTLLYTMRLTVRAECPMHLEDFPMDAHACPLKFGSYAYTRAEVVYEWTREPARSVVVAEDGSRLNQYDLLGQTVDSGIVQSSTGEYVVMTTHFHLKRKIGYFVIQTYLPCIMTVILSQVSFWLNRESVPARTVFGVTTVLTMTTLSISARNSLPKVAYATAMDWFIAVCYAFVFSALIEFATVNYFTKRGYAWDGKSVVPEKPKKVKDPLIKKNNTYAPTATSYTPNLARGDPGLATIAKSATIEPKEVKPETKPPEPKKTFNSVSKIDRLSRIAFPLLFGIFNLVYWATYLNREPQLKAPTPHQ
Turning to `CC(C)(O)c1cnn2c(-c3ccc(F)c(-c4c(F)cccc4C#N)c3)cnc2n1`, the outcome was inactive.

Turning to `CCC(C)c1ccc(O)cc1` (stereo not given), the call was inactive.

As for `Nc1ccc(N=Nc2ccccc2)cc1`, the outcome was inactive.
